Results as given in the supplement of paper PMC10849652.
About 7,900 targets were measured; listed, in parts, are those with a hit and a random draw of the rest. About 0.6% of all pairs of compound and target were hits.

Legend:
Test in all cases: log2 fold change, soluble protein after heating vs DMSO (PISA); higher = thermal stabilisation; K562 cells, 10 uM, 30 min; active = over 0.2 and 3.5 SD of the protein, either way, in both replicates (recomputed)
saracatinib = compound: CN1CCN(CCOc2cc(OC3CCOCC3)c3c(Nc4c(Cl)ccc5c4OCO5)ncnc3c2)CC1 [saracatinib]
In short: (§1)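 Aliquots of K562 cells (2×10^6 cells/mL) treated with 10 μM compound for 30 min were heated for 3 min over 48°C-58°C. After pooling and extraction in PBS with 0.5% NP-40 at 4°C, soluble protein from a 21,000xg, 90 min spin was quantified by TMTpro 16plex LC-MS/MS with channel sums equalised. Thermal stability is expressed against control samples, from duplicates, as a log2 fold change.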

sotrastaurin = compound: CN1CCN(c2nc(C3=C(c4c[nH]c5ccccc45)C(=O)NC3=O)c3ccccc3n2)CC1 [sotrastaurin]
In short: as §1

alvocidib = compound: CN1CC[C@H](c2c(O)cc(O)c3c(=O)cc(-c4ccccc4Cl)oc23)[C@H](O)C1 [alvocidib]
In short: as §1

Tubastatin A = compound: CN1CCc2c(c3ccccc3n2Cc2ccc(C(=O)NO)cc2)C1 [Tubastatin A]
In short: as §1

[1] = compound: CNC(=O)C1=CC=CC=C1NC2=NC(=NC=C2Cl)NC3=C(C=C(C=C3)N4CCOCC4)OC
In short: as §1

defactinib = compound: CNC(=O)c1ccc(Nc2ncc(C(F)(F)F)c(NCc3nccnc3N(C)S(C)(=O)=O)n2)cc1 [defactinib]
In short: as §1

[2] = compound: CNc1nc(-c2ccc3c(N)n[nH]c3c2)cc(N2C[C@@H](C(=O)NC3CCCCC3)CC[C@H]2C)n1
In short: as §1

[3] = compound: COC(=O)[C@H](CCSC)NC(=O)C1=C(C=C(C=C1)NC[C@H](CS)N)C2=CC=CC=C2
In short: as §1

[4] = compound: COC1=CC=C(C=C1)CN2C=CC3=C2C=C(C=C3)C(=O)NO
In short: as §1

filanesib = compound: CON(C)C(=O)N1N=C(c2cc(F)ccc2F)S[C@@]1(CCCN)c1ccccc1 [filanesib]
In short: as §1

zotarolimus = compound: CO[C@H]1C[C@@H]2CC[C@@H](C)[C@@](O)(O2)C(=O)C(=O)N2CCCC[C@H]2C(=O)O[C@H]([C@H](C)C[C@@H]2CC[C@H](n3cnnn3)[C@H](OC)C2)CC(=O)[C@H](C)/C=C(\C)[C@@H](O)[C@@H](OC)C(=O)[C@H](C)C[C@H](C)/C=C/C=C/C=C/1C [zotarolimus]
In short: as §1

idasanutlin = compound: COc1cc(C(=O)O)ccc1NC(=O)[C@@H]1N[C@@H](CC(C)(C)C)[C@](C#N)(c2ccc(Cl)cc2F)[C@H]1c1cccc(Cl)c1F [idasanutlin]
In short: as §1

[5] = compound: COc1cc2nc(-c3cc(F)ccc3O)nc(N[C@@H]3CNC[C@H]3C(C)(C)O)c2cc1OC
In short: as §1

gefitinib = compound: COc1cc2ncnc(Nc3ccc(F)c(Cl)c3)c2cc1OCCCN1CCOCC1 [gefitinib]
In short: as §1

lapatinib = compound: CS(=O)(=O)CCNCc1ccc(-c2ccc3ncnc(Nc4ccc(OCc5cccc(F)c5)c(Cl)c4)c3c2)o1 [lapatinib]
In short: as §1

pictilisib = compound: CS(=O)(=O)N1CCN(Cc2cc3nc(-c4cccc5[nH]ncc45)nc(N4CCOCC4)c3s2)CC1 [pictilisib]
In short: as §1

rucaparib = compound: CNCc1ccc(-c2[nH]c3cc(F)cc4c3c2CCNC4=O)cc1 [rucaparib]
In short: as §1

encorafenib = compound: COC(=O)N[C@@H](C)CNc1nccc(-c2cn(C(C)C)nc2-c2cc(Cl)cc(NS(C)(=O)=O)c2F)n1 [encorafenib]
In short: as §1

alisertib = compound: COc1cc(Nc2ncc3c(n2)-c2ccc(Cl)cc2C(c2c(F)cccc2OC)=NC3)ccc1C(=O)O [alisertib]
In short: as §1

[6] = compound: COc1cccc2cc(-c3nc([C@H]4CC[C@H](C(=O)O)CC4)n4ncnc(N)c34)[nH]c12
In short: as §1

Measured: log2 fold change

ADAM15 (UniProt Q13444)
Sequence of UniProt Q13444 (Q13444 whole entry, looked up): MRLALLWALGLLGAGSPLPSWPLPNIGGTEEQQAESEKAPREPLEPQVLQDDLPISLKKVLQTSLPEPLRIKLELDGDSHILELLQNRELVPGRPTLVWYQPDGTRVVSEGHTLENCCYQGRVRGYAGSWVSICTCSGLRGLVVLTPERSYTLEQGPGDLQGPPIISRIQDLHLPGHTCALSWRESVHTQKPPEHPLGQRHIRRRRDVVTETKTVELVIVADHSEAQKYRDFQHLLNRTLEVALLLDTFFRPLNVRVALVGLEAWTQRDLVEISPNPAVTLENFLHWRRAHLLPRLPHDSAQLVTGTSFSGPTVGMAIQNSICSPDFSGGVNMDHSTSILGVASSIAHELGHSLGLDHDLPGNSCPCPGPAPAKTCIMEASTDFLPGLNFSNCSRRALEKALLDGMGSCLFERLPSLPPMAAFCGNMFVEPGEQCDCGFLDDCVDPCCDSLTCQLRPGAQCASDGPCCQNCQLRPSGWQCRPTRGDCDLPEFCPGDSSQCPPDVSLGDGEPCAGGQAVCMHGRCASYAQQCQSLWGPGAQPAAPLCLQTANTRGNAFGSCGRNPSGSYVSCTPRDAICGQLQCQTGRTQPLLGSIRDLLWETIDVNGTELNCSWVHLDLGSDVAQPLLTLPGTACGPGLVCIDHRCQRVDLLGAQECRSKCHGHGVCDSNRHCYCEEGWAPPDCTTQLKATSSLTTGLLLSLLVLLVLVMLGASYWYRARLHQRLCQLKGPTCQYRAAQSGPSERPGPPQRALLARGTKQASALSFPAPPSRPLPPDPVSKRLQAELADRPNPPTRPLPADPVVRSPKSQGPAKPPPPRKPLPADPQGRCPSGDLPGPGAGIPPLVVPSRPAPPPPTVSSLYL
inactive: saracatinib -0.241 | sotrastaurin -0.034 | alvocidib -0.091 | Tubastatin A 0.065 | [1] -0.211 | defactinib -0.04 | [2] 0.073 | [3] 0.056 | [4] -0.159 | filanesib 0.065 | zotarolimus -0.206 | idasanutlin -0.083 | [5] 0.078 | gefitinib -0.029 | lapatinib 0 | pictilisib -0.045

BRIP1 (UniProt Q9BX63)
inactive: saracatinib -0.034 | sotrastaurin -0.016 | alvocidib -0.067 | Tubastatin A -0.089 | [1] 0.001 | defactinib 0.083 | rucaparib -0.068 | [2] -0.088 | encorafenib -0.003 | [3] 0.018 | [4] 0.072 | filanesib 0.098 | zotarolimus 0.061 | idasanutlin -0.14 | [5] 0.126 | gefitinib 0.047 | lapatinib 0.003 | pictilisib 0.067

BST2 (UniProt Q10589)
inactive: saracatinib 0.003 | sotrastaurin -0.097 | alvocidib -0.005 | Tubastatin A -0.055 | [1] -0.063 | defactinib 0.03 | rucaparib -0.008 | [2] -0.07 | encorafenib 0 | [3] 0.012 | [4] -0.064 | filanesib -0.05 | zotarolimus 0.041 | idasanutlin -0.044 | alisertib -0.059 | [5] -0.028 | gefitinib -0.022 | [6] 0.007 | lapatinib 0.038 | pictilisib 0.036

BZW2 (UniProt Q9Y6E2)
inactive: saracatinib -0.007 | sotrastaurin -0.032 | alvocidib -0.086 | Tubastatin A -0.004 | [1] -0.006 | defactinib -0.057 | rucaparib -0.022 | [2] 0.001 | encorafenib 0.058 | [3] -0.026 | [4] -0.029 | filanesib -0.05 | zotarolimus 0.02 | idasanutlin -0.126 | alisertib -0.056 | [5] 0.011 | gefitinib -0.009 | [6] 0.023 | lapatinib -0.055 | pictilisib -0.034

ALDH9A1 (UniProt P49189)
Sequence of UniProt P49189 (P49189 whole entry, looked up): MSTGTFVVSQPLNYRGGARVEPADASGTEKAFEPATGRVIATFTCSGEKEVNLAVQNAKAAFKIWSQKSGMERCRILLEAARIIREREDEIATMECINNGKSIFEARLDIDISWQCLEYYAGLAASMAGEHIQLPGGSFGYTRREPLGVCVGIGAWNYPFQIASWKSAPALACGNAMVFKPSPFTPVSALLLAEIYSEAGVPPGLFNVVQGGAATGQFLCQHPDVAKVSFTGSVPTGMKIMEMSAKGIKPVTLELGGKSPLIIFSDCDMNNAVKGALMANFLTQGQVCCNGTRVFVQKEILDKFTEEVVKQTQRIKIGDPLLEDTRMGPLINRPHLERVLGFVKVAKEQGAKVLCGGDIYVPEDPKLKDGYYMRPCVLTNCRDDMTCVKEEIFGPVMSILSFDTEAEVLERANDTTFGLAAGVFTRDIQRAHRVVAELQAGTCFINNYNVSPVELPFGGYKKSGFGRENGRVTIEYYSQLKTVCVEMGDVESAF
inactive: saracatinib 0.005 | sotrastaurin 0.032 | alvocidib -0.088 | Tubastatin A -0.019 | [1] 0.016 | defactinib -0.008 | rucaparib -0.014 | [2] -0.041 | encorafenib 0.023 | [3] -0.058 | filanesib -0.149 | zotarolimus -0.164 | idasanutlin -0.073 | alisertib -0.091 | [5] 0.038 | gefitinib 0.039 | [6] 0.081 | lapatinib -0.037 | pictilisib -0.124

ASS1 (UniProt P00966)
Sequence of UniProt P00966 (P00966 whole entry, looked up): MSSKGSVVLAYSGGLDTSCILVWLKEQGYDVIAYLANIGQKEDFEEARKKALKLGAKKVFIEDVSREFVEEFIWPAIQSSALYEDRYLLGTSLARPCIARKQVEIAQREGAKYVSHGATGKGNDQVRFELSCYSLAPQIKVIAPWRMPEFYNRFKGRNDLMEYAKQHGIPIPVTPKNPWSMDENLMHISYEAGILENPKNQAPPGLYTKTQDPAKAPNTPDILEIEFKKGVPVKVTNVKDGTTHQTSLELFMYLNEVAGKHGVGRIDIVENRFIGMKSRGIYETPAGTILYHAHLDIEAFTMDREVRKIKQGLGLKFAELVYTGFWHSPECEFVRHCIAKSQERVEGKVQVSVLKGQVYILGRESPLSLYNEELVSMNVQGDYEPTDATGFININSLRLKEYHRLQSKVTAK
inactive: saracatinib 0.062 | sotrastaurin 0.088 | alvocidib -0.098 | Tubastatin A -0.183 | [1] -0.047 | defactinib -0.007 | rucaparib 0.11 | [2] -0.122 | encorafenib -0.018 | [3] 0.045 | filanesib -0.101 | zotarolimus 0.012 | idasanutlin -0.085 | alisertib 0.254 | [5] 0.047 | gefitinib -0.005 | [6] 0.056 | lapatinib -0.012 | pictilisib 0.018

BRD4 (UniProt O60885)
inactive: saracatinib 0.047 | sotrastaurin -0.149 | alvocidib -0.044 | Tubastatin A -0.156 | [1] 0.065 | defactinib -0.051 | rucaparib -0.073 | [2] 0.204 | encorafenib 0.01 | [3] -0.002 | filanesib -0.068 | zotarolimus -0.253 | idasanutlin -0.001 | alisertib -0.064 | [5] 0.078 | gefitinib 0.152 | [6] -0.003 | lapatinib -0.039 | pictilisib 0.161

ATP12A isoform 2 (UniProt P54707)
Sequence of UniProt P54707 (P54707 whole entry, looked up): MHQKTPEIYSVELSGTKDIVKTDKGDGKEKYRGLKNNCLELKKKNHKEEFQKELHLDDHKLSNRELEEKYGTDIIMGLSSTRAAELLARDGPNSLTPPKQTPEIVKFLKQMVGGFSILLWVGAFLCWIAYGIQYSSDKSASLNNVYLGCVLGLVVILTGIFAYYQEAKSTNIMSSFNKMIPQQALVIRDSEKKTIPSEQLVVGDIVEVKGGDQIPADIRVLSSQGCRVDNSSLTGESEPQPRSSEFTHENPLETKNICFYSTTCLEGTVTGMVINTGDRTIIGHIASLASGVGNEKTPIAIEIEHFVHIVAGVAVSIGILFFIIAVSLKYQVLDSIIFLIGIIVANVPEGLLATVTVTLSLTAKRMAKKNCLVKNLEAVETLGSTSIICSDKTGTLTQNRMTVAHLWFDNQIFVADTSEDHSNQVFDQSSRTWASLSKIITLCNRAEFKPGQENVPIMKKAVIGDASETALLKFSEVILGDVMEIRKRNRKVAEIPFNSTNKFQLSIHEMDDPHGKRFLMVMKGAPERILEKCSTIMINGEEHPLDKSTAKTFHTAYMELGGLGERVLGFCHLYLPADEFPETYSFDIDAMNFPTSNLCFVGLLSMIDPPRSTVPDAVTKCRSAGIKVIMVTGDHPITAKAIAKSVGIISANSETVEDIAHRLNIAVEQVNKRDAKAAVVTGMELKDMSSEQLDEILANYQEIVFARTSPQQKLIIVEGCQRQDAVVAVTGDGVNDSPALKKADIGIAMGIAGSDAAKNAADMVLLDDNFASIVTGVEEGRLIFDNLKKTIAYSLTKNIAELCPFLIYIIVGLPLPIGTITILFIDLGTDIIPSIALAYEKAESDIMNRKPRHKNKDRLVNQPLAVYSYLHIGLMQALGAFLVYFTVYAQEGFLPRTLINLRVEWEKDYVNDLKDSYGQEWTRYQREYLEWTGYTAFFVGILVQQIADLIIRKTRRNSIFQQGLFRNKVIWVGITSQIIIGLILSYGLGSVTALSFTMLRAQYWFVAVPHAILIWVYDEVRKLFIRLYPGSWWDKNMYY
inactive: saracatinib 0.011 | sotrastaurin 0.031 | alvocidib -0.026 | Tubastatin A -0.019 | [1] 0.002 | defactinib -0.072 | rucaparib -0.027 | [2] 0.023 | encorafenib -0.015 | [3] -0.005 | [4] -0.034 | filanesib -0.015 | zotarolimus -0.015 | idasanutlin 0.016 | alisertib -0.008 | [5] 0.071 | gefitinib 0.032 | [6] 0.043 | lapatinib -0.074 | pictilisib 0.1

BTBD6 (UniProt Q96KE9)
Sequence of UniProt Q96KE9 (Q96KE9 whole entry, looked up): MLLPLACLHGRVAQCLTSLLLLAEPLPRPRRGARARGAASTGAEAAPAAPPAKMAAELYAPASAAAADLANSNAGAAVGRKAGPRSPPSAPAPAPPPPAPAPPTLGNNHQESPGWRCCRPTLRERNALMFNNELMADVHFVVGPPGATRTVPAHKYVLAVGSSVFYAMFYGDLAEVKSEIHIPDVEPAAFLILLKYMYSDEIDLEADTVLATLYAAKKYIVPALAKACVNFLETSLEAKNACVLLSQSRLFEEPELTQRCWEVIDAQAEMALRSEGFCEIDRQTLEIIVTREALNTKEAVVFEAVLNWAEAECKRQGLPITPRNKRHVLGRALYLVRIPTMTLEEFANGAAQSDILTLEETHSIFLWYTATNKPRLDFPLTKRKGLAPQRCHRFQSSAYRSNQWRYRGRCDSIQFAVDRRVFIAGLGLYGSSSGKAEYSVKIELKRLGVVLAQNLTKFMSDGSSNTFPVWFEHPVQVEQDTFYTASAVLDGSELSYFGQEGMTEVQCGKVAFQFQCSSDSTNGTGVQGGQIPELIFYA
inactive: saracatinib -0.031 | sotrastaurin 0.021 | alvocidib -0.143 | Tubastatin A 0.211 | [1] -0.141 | defactinib -0.131 | rucaparib 0.327 | [2] 0.082 | encorafenib -0.101 | [3] -0.009 | filanesib -0.019 | zotarolimus 0.062 | idasanutlin 0.053 | alisertib -0.058 | [5] 0.194 | gefitinib 0.03 | [6] -0.186 | lapatinib -0.072 | pictilisib 0.143

ATF7 isoform 6 (UniProt P17544)
inactive: sotrastaurin -0.105 | alvocidib 0.026 | Tubastatin A -0.088 | [1] -0.096 | defactinib 0.063 | [2] 0.034 | [3] -0.037 | [4] 0.04 | filanesib 0.417 | zotarolimus 0.03 | idasanutlin 0.084 | alisertib -0.007 | [5] -0.004 | gefitinib 0.09 | [6] 0.09 | lapatinib 0.121
active: saracatinib 0.477

ATXN3 isoform 1 (UniProt P54252)
inactive: alvocidib -0.109 | Tubastatin A 0.138 | [1] -0.03 | defactinib -0.119 | rucaparib -0.015 | encorafenib 0.085 | [3] 0.018 | [4] 0.023 | zotarolimus -0.051 | idasanutlin -0.114 | alisertib -0.004 | [5] 0.106 | gefitinib -0.192 | [6] 0.297 | lapatinib -0.031 | pictilisib -0.036

ACSL6 isoform 1 (UniProt Q9UKU0)
Sequence of UniProt Q9UKU0 (Q9UKU0 whole entry, looked up): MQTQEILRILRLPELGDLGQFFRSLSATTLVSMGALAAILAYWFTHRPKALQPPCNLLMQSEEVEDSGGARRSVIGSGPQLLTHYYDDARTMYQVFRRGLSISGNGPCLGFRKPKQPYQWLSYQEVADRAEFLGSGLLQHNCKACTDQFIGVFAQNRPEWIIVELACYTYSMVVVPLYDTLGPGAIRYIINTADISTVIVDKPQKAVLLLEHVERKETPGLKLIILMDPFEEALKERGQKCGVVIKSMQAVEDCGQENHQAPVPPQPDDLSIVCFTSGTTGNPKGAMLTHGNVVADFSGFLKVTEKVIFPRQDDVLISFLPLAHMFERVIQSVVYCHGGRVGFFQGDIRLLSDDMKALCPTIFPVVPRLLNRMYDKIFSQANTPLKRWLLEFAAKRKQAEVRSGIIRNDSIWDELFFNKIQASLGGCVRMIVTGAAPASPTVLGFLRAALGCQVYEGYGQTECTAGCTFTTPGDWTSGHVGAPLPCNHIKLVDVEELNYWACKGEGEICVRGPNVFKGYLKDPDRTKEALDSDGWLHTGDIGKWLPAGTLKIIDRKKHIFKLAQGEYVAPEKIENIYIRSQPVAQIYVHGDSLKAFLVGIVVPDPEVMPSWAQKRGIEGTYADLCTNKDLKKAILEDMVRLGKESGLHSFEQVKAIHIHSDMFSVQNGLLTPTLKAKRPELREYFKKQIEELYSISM
inactive: saracatinib -0.041 | sotrastaurin 0.177 | Tubastatin A -0.076 | [1] -0.048 | defactinib 0.155 | [2] -0.007 | [3] 0.021 | filanesib -0.054 | alisertib -0.013 | gefitinib 0.103 | [6] 0.123 | pictilisib 0.051

AP2S1 (UniProt M0QZ21)
inactive: Tubastatin A 0.335

ADD2 isoform 9 (UniProt P35612)
inactive: sotrastaurin -0.122 | filanesib 0.043 | alisertib -0.072 | [5] -0.053 | [6] 0.282 | lapatinib 0.04

ADPRH (UniProt P54922)
inactive: sotrastaurin -0.067 | Tubastatin A 0.213 | [1] -0.011 | defactinib -0.076 | [3] 0.028 | [4] 0.098 | filanesib -0.088 | alisertib -0.099 | [5] 0.135 | gefitinib 0.013 | [6] -0.033 | lapatinib 0.05 | pictilisib -0.107

AMD1 (UniProt P17707)
Sequence of UniProt P17707 (P17707 whole entry, looked up): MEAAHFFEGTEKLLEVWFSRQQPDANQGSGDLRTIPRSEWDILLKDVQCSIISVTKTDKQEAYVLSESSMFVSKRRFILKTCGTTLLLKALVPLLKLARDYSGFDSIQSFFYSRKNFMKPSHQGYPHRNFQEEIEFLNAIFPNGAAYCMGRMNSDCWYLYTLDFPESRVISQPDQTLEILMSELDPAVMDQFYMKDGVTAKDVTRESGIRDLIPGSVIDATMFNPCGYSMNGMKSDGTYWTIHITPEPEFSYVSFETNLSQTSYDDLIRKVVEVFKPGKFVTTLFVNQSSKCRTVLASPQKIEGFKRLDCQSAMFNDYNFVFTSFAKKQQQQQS
inactive: sotrastaurin -0.017 | Tubastatin A 0.014 | [1] 0.02 | defactinib 0.082 | rucaparib -0.08 | encorafenib 0.023 | [3] 0.042 | [4] -0.009 | filanesib -0.128 | idasanutlin -0.193 | alisertib -0.023 | [5] 0.024 | gefitinib 0.041 | [6] 0.058 | lapatinib -0.034 | pictilisib 0.043

BAIAP2 isoform 4 (UniProt Q9UQB8)
inactive: sotrastaurin 0.147 | alvocidib -0.034 | Tubastatin A 0.288 | filanesib 0.302 | zotarolimus -0.184

BSCL2 isoform 4 (UniProt Q96G97)
Sequence of UniProt Q96G97 (Q96G97 whole entry, looked up): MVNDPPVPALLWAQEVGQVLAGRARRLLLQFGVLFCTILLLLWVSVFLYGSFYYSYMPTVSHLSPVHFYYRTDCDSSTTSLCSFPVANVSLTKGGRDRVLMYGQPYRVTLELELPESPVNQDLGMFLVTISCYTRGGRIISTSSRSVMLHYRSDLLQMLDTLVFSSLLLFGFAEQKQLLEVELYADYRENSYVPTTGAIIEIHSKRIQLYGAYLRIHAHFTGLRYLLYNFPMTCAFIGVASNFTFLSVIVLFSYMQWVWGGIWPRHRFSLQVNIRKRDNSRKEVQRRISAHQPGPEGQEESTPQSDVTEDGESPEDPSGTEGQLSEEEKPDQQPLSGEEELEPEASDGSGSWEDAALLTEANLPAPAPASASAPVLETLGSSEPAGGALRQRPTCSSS
inactive: saracatinib -0.019 | alvocidib -0.164 | Tubastatin A 0.03 | [1] -0.025 | defactinib -0.113 | [2] -0.122 | [3] -0.071 | zotarolimus 0.076 | idasanutlin -0.132 | alisertib -0.037 | [5] -0.248 | gefitinib 0.021 | [6] 0.069 | lapatinib 0.048 | pictilisib 0.126

APOBEC3G (UniProt Q9HC16)
inactive: saracatinib 0.046 | sotrastaurin 0.023 | Tubastatin A -0.045 | [1] -0.093 | defactinib -0.097 | rucaparib 0.152 | [2] -0.121 | encorafenib -0.263 | [3] 0.038 | [4] -0.012 | filanesib 0.066 | idasanutlin 0.039 | alisertib -0.092 | [5] 0.047 | gefitinib -0.074 | [6] -0.053 | lapatinib 0.046

BDH2 (UniProt Q9BUT1)
Sequence of UniProt Q9BUT1 (Q9BUT1 whole entry, looked up): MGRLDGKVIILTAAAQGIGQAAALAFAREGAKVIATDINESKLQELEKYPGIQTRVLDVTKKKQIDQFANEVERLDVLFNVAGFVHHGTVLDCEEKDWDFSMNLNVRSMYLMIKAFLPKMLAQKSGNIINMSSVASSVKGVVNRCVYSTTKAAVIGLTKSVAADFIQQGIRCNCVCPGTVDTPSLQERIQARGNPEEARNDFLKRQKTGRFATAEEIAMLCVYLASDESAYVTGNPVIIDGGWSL
inactive: saracatinib -0.088 | sotrastaurin 0 | alvocidib -0.177 | [1] -0.061 | defactinib -0.021 | [2] 0.015 | [3] -0.039 | [4] 0.022 | filanesib -0.007 | zotarolimus 0.098 | idasanutlin -0.039 | alisertib 0.071 | [5] 0.065 | [6] -0.001 | lapatinib 0.012 | pictilisib 0.007
